# From PubChem BioAssay (Tox21)
# Several values for one entry are separate records, joined by “and”; a condition that tells them apart may be missing. Equal entries are not always repeated. Inconclusive results are not listed. A call without a number means that no potency is given here. Activity calls are given as the source filed them. Calls follow the shape of the full dose curve.
# Test: qHTS assay for small molecule agonists of the p53 signaling pathway - cell viability (AID 651633); also: nearly all actives have a fitted effect of over 30% in size
# Settings: p53RE-bla HCT-116 viability, ATP luminescence, 16 h; series mostly up to 83.3 µM
# From the text: National Center for Advancing Translational Sciences [NCATS]
# NIH Chemical Genomics Center [NCGC]
# U.S. Environmental Protection Agency [EPA]
# National Institutes of Environmental Health Sciences [NIEHS]
# National Toxicology Program [NTP]
# U.S. Food and Drug Administration [FDA]
# p53, a tumor suppressor protein, is activated following cellular insult, including DNA damage and other cellular stresses. The activation of p53 regulates cell fate by inducing DNA repair, cell cycle arrest, apoptosis, or cellular senescence. The activation of p53, therefore, is a good indicator of DNA damage and other cellular stresses. […] The activation of the reporter gene under culture conditions can be detected by fluorescence intensity. This cell line was used to screen the Tox21 compound library in a 1536-well plate format and to identify agonists that activate the p53 signaling pathway.
# Tox21 Assay Protocol Summary:
# The p53RE-bla cells were dispensed at 4,000 cells/5 ul/well in 1536-well black wall/clear bottom plates using a Multidrop dispenser. After the assay plates were incubated at a 37 C/5% CO2 incubator for 5 hours, 23 nL of compounds dissolved in DMSO, positive controls or DMSO only was transferred to the assay plate by a pin tool. The plates were incubated at 37 C for 16 hours. After 1 uL of LiveBLAzerTM B/G FRET substrate was added using a Flying Reagent Dispenser, the plates were incubated at room temperature for 2 hours, and fluorescence intensity was measured by an Envision plate reader.
# For cell viability readout that measures cytotoxicity, 4 ul/well of CellTiter-Glo reagent was added into the assay plates using a Flying Reagent Dispenser. After 30 min incubation at room temperature, the luminescence intensity in the plates was measured using a ViewLux plate reader.
# Potency is read from the fitted curve at half-maximal effect.
row,SMILES,Potency
1,O=C1NC2CCCCN2C12CCN(CCCN1c3ccccc3CCc3ccc(Cl)cc31)CC2 (stereo not given),inactive
2,CCCCCCCCCCCCCCCC,inactive
3,CN(C)c1ccc(N=NS(=O)(=O)O)cc1,inactive
4,CCCCCCCCCCCC(=O)N(CC)CC,inactive
5,CCCCCCCC/C=C\CCCCCCCC(=O)N(C)CC(=O)O,43.3 µM (active)
6,Cc1ccc(N)cc1O,inactive
7,CCCCN(CCCC)CCC(O)c1cc2c(Cl)cc(Cl)cc2c2cc(C(F)(F)F)ccc12 (stereo not given),inactive
8,Cc1cc2c(C(C)C)c(O)c(O)c(C=O)c2c(O)c1-c1c(C)cc2c(C(C)C)c(O)c(O)c(C=O)c2c1O,8.41 µM (active)
9,O=C1OC(=O)c2cccc3cccc1c23,inactive
10,NCCCCCCNCCCCCCN,inactive
11,CCCCCCCCCCOCC(O)CN (stereo not given),29.8 µM (active)
12,CCN(CC)CCOC(=O)C1(C2CCCCC2)CCCCC1,inactive
13,CC1CCCNC1 (stereo not given),inactive
14,ClC/C=C\CCl,inactive
15,CCC(C)(C)c1cc(O)c(C(C)(C)CC)cc1O,43.3 µM (active)
16,C[C@H]1O[C@@H](O[C@H]2[C@@H](O)C[C@H](O[C@H]3[C@@H](O)C[C@H](O[C@H]4CC[C@@]5(C)[C@H](CC[C@@H]6[C@@H]5C[C@@H](O)[C@]5(C)[C@@H](C7=CC(=O)OC7)CC[C@]65O)C4)O[C@@H]3C)O[C@@H]2C)C[C@H](O)[C@@H]1O,94.4 nM (active) and 13.7 nM (active) and 30.3 nM (active)
17,COc1cc(C(=O)NS(=O)(=O)c2ccccc2C)ccc1Cc1cn(C)c2ccc(NC(=O)OC3CCCC3)cc12,5.96 µM (active)
18,CC(C)(C)CC(C)(C)c1ccccc1O,43.5 µM (active)
19,CC(C)(c1cc(Br)c(OCCO)c(Br)c1)c1cc(Br)c(OCCO)c(Br)c1,47.5 µM (active)
20,C=C[C@](C)(O)CC[C@@H]1[C@@]2(C)CCCC(C)(C)[C@@H]2CC[C@@]1(C)O,61.1 µM (active)

row,SMILES,Potency
1,CCOC(=O)COc1ccc(C)cc1,inactive
2,CCCN(CCc1cccs1)[C@H]1CCc2c(O)cccc2C1,inactive
3,CCCCCCOc1ccc(O)cc1,inactive
4,NC(=O)c1ccccc1N,inactive
5,Nc1ccc2cc3ccc(N)cc3nc2c1,inactive
6,C/C=C/C(=O)Oc1c(CCCCCC(C)C)cc([N+](=O)[O-])cc1[N+](=O)[O-],15.4 µM (active)
7,Cc1cn[nH]c1,inactive
8,Nc1ncnc2c1ncn2[C@@H]1O[C@H](COP(=O)(O)O)[C@@H](O)[C@H]1O,inactive
9,CCN(CC)CCOc1ccc(C(O)(Cc2ccc(Cl)cc2)c2ccc(C)cc2)cc1 (stereo not given),29.8 µM (active)
10,Cc1ccc2ccc3cccc4ccc1c2c34,inactive
11,C[C@]12CC[C@H]3C(=CCc4cc(O)ccc43)[C@@H]1CCC2=O,inactive
12,c1ccc(Sc2ccccc2)cc1,inactive
13,C1CC(COCC2CO2)CCC1COCC1CO1 (stereo not given),inactive
14,N#CSCSc1nc2ccccc2s1,21.7 µM (active)
15,N[C@@H](CSSC[C@H](N)C(=O)O)C(=O)O,inactive
16,CCCCCCC(C)Nc1ccc(Nc2ccccc2)cc1 (stereo not given),54.5 µM (active)
17,CCOC(=O)C1=C(C)NC(C)=C(C(=O)OCC)C1c1ccccc1/C=C/C(=O)OC(C)(C)C,29.8 µM (active)
18,CCCCCCCCCC(=O)N(C)C,inactive
19,CC(=O)Oc1ccc(C2(c3ccc(OC(C)=O)cc3)Oc3ccccc3NC2=O)cc1,inactive
20,COc1ccc2sc(C(=O)Nc3nnn[nH]3)c(OC(C)C)c2c1,24.2 µM (active)
